Hits are enriched below; roughly 3.5% of the tested compounds scored in any of these assays.
FBW7 act = activators of human E3 ligase FBW7; Q969H0; AlphaScreen FBW7–phospho-cyclin E peptide binding, activator screen; normalized activity (activation), % at 26.1 µM; hit rate 0.13% among 650,000; AID 1259310; in the data active = normalized activity above about 1.9%;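 note: purified mutant Fbw7 with reduced substrate affinity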
Target sequence (Q969H0 whole entry, looked up): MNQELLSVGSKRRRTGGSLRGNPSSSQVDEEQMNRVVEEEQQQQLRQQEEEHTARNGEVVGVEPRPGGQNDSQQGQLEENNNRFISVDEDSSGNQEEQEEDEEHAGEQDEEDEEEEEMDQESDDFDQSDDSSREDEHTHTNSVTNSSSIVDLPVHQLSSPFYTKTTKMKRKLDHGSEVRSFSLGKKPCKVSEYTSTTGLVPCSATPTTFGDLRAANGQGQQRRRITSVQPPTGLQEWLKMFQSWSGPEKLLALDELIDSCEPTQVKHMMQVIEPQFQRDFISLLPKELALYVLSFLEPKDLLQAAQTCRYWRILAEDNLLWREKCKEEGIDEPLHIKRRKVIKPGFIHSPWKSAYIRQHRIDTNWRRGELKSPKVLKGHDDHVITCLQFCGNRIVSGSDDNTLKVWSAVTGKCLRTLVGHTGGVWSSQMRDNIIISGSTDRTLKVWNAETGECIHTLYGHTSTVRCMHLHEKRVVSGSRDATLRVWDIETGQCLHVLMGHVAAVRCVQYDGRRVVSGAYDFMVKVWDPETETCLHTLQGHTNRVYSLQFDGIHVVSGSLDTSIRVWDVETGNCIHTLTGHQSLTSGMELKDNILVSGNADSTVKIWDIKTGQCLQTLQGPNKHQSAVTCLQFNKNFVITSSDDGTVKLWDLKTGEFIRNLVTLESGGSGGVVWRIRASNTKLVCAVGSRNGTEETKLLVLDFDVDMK
GPR151 ag = activates the human receptor GPR151 | PathHunter beta-arrestin GPR151 cells, luminescence | activation, % at 11.2 µM | hit rate 1% among 650,000 | AID 1508602; in the data active = activation above about 4.9%
TEAD-YAP block = TEAD-YAP interaction inhibition; inhibition, % at 9.12 µM; HEK-TIYL cells, TEAD-Gal4/YAP UAS-luciferase luminescence; hit rate 1.4% among 640,000; in the data active = inhibition above about 32%
MITF inh = human MITF inhibition, primary screen; O75030; AlphaScreen MITF homodimerization, bead proximity signal; inhibition, % at 2.6 µM; hit rate 0.91% among 650,000; AID 1259374; in the data active = inhibition above about 50%
A number is an active result; ! = not active in a repeat.

Results for COc1cc(S(=O)(=O)Nc2cccc3cn[nH]c23)ccc1F ?
FBW7 act: inactive; GPR151 ag: inactive; TEAD-YAP block: 52; MITF inh: inactive

What do the screens show for `CCOC(=O)c1c(NC(=O)c2nnn(-c3ccccc3)c2C)sc(C)c1C`?
FBW7 act: inactive; GPR151 ag: inactive; TEAD-YAP block: inactive; MITF inh: inactive

How did O=C1CCCN1CCCNc1nccc(Nc2ccc(Oc3ccccc3)cc2)n1 do in these assays?
FBW7 act: inactive; GPR151 ag: inactive; TEAD-YAP block: 39; MITF inh: inactive

How did COc1ccc(-c2noc(N3CCC(C(=O)N4CCN(C)CC4)CC3)n2)cc1 do in these assays?
FBW7 act: inactive; GPR151 ag: inactive; TEAD-YAP block: inactive; MITF inh: inactive

How did CCOc1ccc(NC(=O)C2=C(C)NC(=O)NC2c2ccccc2Cl)cc1 (stereo not given) do in these assays?
FBW7 act: inactive; GPR151 ag: inactive; TEAD-YAP block: 33.3; MITF inh: inactive

What do the screens show for `COc1ccc(NC(=O)C(=O)NCC2CCCN2S(=O)(=O)c2cccs2)cc1` (stereo not given)?
FBW7 act: inactive; GPR151 ag: inactive; TEAD-YAP block: 45; MITF inh: inactive

What do the screens show for `Cn1c(SCC(=O)Nc2ccc3nc(SCC(=O)Nc4ccccc4F)sc3c2)nnc1-c1ccc(Cl)cc1Cl`?
FBW7 act: inactive; GPR151 ag: inactive; TEAD-YAP block: inactive; MITF inh: inactive

Results for N#Cc1cc2cc3c(cc2nc1SCC(=O)Nc1ccccc1)OCCO3 ?
FBW7 act: inactive; GPR151 ag: inactive; TEAD-YAP block: inactive; MITF inh: inactive

Results for c1ccc(Oc2ccc(Nc3nccn4c(-c5ccoc5)cnc34)cc2)cc1 ?
FBW7 act: inactive; GPR151 ag: inactive; TEAD-YAP block: inactive; MITF inh: inactive

What do the screens show for `Cc1ccc(Cl)cc1N1CCN(C(=O)c2ccc3c(c2)NC(=O)CS3)CC1`?
FBW7 act: inactive; GPR151 ag: inactive; TEAD-YAP block: 60.2; MITF inh: inactive

Results for COc1ccc(-c2cn3cc(C)ccc3n2)cc1OC ?
FBW7 act: inactive; GPR151 ag: inactive; TEAD-YAP block: inactive; MITF inh: inactive

How did COc1ccc(NC2=C(n3nnc4ccccc43)C(=O)c3ccccc3C2=O)cc1 do in these assays?
FBW7 act: inactive; GPR151 ag: inactive; TEAD-YAP block: 59; MITF inh: inactive

What do the screens show for `COc1ccccc1/C=N/NC(=O)C(=O)Nc1ccccc1OC`?
FBW7 act: inactive; GPR151 ag: inactive; TEAD-YAP block: inactive; MITF inh: inactive

What do the screens show for `CC(=O)c1cccc(Nc2c(-c3ccc(C)cc3)c(=O)c2=O)c1`?
FBW7 act: inactive; GPR151 ag: inactive; TEAD-YAP block: inactive; MITF inh: inactive

Results for CCOc1ccc(C(c2nnnn2C2CCCCC2)N2CCN(CC)CC2)cc1 (stereo not given) ?
FBW7 act: inactive; GPR151 ag: inactive; TEAD-YAP block: inactive; MITF inh: inactive

What do the screens show for `O=C1NC(=S)N/C1=C/c1ccc2c(c1)OCO2`?
FBW7 act: inactive; GPR151 ag: inactive; TEAD-YAP block: 36.0; MITF inh: inactive

How did COc1cccc(/C=N/N=C(\c2ccccc2)C23CN4CN(CN(C4)C2)C3)c1O do in these assays?
FBW7 act: inactive; GPR151 ag: inactive; TEAD-YAP block: inactive; MITF inh: inactive

How did CN(Cc1ccccc1)C(=O)Cn1cnc2scc(-c3ccccc3)c2c1=O do in these assays?
FBW7 act: inactive; GPR151 ag: inactive; TEAD-YAP block: 32; MITF inh: inactive

How did COCCOC(=O)C1=C(C)NC2=C(C(=O)CC(c3cccs3)C2)C1c1ccc(F)cc1 (stereo not given) do in these assays?
FBW7 act: inactive; GPR151 ag: inactive; TEAD-YAP block: 36.4!; MITF inh: inactive

How did OC[C@@H]1CCCN1c1ccnc2c(-c3ccccc3Cl)cnn12 do in these assays?
FBW7 act: inactive; GPR151 ag: inactive; TEAD-YAP block: 48; MITF inh: inactive

What do the screens show for `CN(C)N1C(=O)/C(=C\c2cccc3ccccc23)SC1=Nc1ccccc1`?
FBW7 act: inactive; GPR151 ag: inactive; TEAD-YAP block: inactive; MITF inh: inactive

Results for COc1ccc(-n2nc3c(c2NC(=O)c2cc([N+](=O)[O-])ccc2Cl)CS(=O)(=O)C3)cc1 ?
FBW7 act: inactive; GPR151 ag: inactive; TEAD-YAP block: 72.6; MITF inh: inactive

Results for CCOc1ccc2nc(N3CCCC(C(=O)Nc4ccc(NC(C)=O)cc4)C3)sc2c1 (stereo not given) ?
FBW7 act: inactive; GPR151 ag: inactive; TEAD-YAP block: inactive; MITF inh: inactive

How did CCc1ccc(CNC(=O)Cc2ccc(NC(=O)C3=C(C)OCCS3)cc2)cc1 do in these assays?
FBW7 act: inactive; GPR151 ag: inactive; TEAD-YAP block: 35; MITF inh: inactive

What do the screens show for `Cc1cc(NC(=S)N(Cc2ccccc2)Cc2cccs2)ccc1Cl`?
FBW7 act: inactive; GPR151 ag: inactive; TEAD-YAP block: 44; MITF inh: inactive

How did Brc1ccc(OCCCCn2ccnc2)cc1 do in these assays?
FBW7 act: inactive; GPR151 ag: inactive; TEAD-YAP block: inactive; MITF inh: inactive

What do the screens show for `CC(C)n1cnc2c(NCc3nc4ccccc4[nH]3)nc(-c3ccc(C(N)=O)cc3)nc21`?
FBW7 act: inactive; GPR151 ag: inactive; TEAD-YAP block: 77.0; MITF inh: inactive

What do the screens show for `O=C(O)Cn1cc(/C=N\NC(=O)C(O)(c2ccccc2)c2ccccc2)c2ccccc21`?
FBW7 act: inactive; GPR151 ag: inactive; TEAD-YAP block: inactive; MITF inh: inactive

How did O=C(Cc1ccc(Br)cc1)Nc1ncc([N+](=O)[O-])s1 do in these assays?
FBW7 act: inactive; GPR151 ag: inactive; TEAD-YAP block: inactive; MITF inh: inactive

What do the screens show for `CCn1c(SCC(=O)Nc2ccccc2Cl)nnc1-c1ccccc1O`?
FBW7 act: inactive; GPR151 ag: inactive; TEAD-YAP block: inactive; MITF inh: inactive

Results for COc1ccc(/C=N/NS(=O)(=O)c2ccccc2)cc1CSc1ccccn1 ?
FBW7 act: inactive; GPR151 ag: inactive; TEAD-YAP block: inactive; MITF inh: inactive

What do the screens show for `CN(C)c1ccc(C2N=C(c3ccccc3)NO2)cc1` (stereo not given)?
FBW7 act: inactive; GPR151 ag: inactive; TEAD-YAP block: 35; MITF inh: inactive

How did Cc1ccccc1Nc1nc(Cl)nc(Nc2ccccc2C)n1 do in these assays?
FBW7 act: inactive; GPR151 ag: inactive; TEAD-YAP block: 45; MITF inh: inactive

What do the screens show for `CCOc1ccc(S(=O)(=O)Nc2cc3c(C(=O)OC)c(C)oc3c3ccccc23)cc1`?
FBW7 act: inactive; GPR151 ag: inactive; TEAD-YAP block: 63.1; MITF inh: inactive

What do the screens show for `CCCc1ccc(Oc2cn[nH]c2-c2ccc(O)cc2O)cc1`?
FBW7 act: inactive; GPR151 ag: inactive; TEAD-YAP block: 65.3; MITF inh: inactive

How did CNCCCOc1c(Cl)ccc(C)c1C do in these assays?
FBW7 act: inactive; GPR151 ag: inactive; TEAD-YAP block: inactive; MITF inh: inactive

What do the screens show for `Nc1ncnc2c1ncn2[C@@H]1O[C@H](CO)[C@@H](O)[C@H]1O`?
FBW7 act: inactive; GPR151 ag: inactive; TEAD-YAP block: inactive; MITF inh: inactive
